Screening data as filed in PubChem.
proKLK7 act – activates the human kallikrein-7 zymogen. 370,000 tested, 0.9% active. P49862. AID 652039. activation, % at 7 µM. purified proKLK7, EDANS-DABCYL substrate fluorescence; 100% is mature enzyme control, 0% vehicle;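 active means activation above the mean of all tested compounds plus 3 SD, computed per campaign excluding outliers beyond control limits, cut at about 13% in these data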
Target sequence (P49862 whole entry, looked up): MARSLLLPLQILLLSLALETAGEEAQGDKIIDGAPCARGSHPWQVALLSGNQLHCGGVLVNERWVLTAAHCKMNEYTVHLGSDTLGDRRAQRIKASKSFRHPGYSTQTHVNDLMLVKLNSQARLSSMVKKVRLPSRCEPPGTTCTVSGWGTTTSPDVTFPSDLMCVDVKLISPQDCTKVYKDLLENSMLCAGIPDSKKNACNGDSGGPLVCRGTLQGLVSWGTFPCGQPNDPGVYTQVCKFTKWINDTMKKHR
ADAM17 inh – ADAM17 inhibition, QFRET primary screen | P78536 | recombinant ADAM17, EDANS/DABCYL FRET peptide cleavage | inhibition, % at 6.95 µM | 370,000 tested, 0.83% active | AID 720648;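 active means inhibition above the mean of compounds lying between control limits plus 3 SD, set per campaign, cut at about 8.5% in these data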
MPTP inh – blocks calcium-induced mitochondrial swelling; isolated mouse mitochondria, Ca2+ swelling absorbance, 30 min; inhibition, % at 10 µM; 360,000 tested, 1.4% active;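 active means inhibition of 50% or more, scaled per plate between neutral and stimulator controls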
rCAG RNA binder – binds r(CAG) RNA repeats; r(CAG) RNA repeat, TO-PRO-1 dye displacement fluorescence; 370,000 tested, 1.3% active; inhibition, % at 3 µM;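 active means inhibition above the plate cutoff, the mean of all test compounds on that plate plus 3 SD, cut at about 35% in these data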;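 further: higher means more dye released from RNA so lower well fluorescence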
ADAM10 inh – inhibitors of human ADAM10; inhibition, % at 7 µM; 370,000 tested, 0.62% active; O14672; recombinant ADAM10, EDANS/DABCYL FRET peptide cleavage, 3 h; AID 720582;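 active means inhibition above a per-campaign cutoff equal to the mean of compounds falling between control-based bounds plus 3 SD, cut at about 20% in these data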
DSG3 Ab inh – blocks pemphigus antibody binding to human desmoglein-3; P32926; DSG3-coupled beads, scFv-anti-DSG3-GFP binding, flow cytometry; active compounds read low; binding (percent of control), % at 10 µM; 310,000 tested, 0.48% active; AID 588358;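 active means binding more than 3 SD below its plate's average and above zero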;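 further: hits lower antibody fragment binding to DSG3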
rCAG binder conf – r(CAG) RNA repeat binding, confirmation; 4,300 tested, 70% active; AID 652065; TO-PRO-1 dye displacement fluorescence; shares compounds with rCAG RNA binder; inhibition, % at 3 µM;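 active means inhibition above a per-plate cutoff, the mean inhibition of sample wells plus 3 SD, cut at about 35% in these data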;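 further: loss of TO-PRO-1 fluorescence as compound displaces dye from 1x1 AA loop RNA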
DNA CAG counter – DNA CAG dye complex inhibition counter-screen. d(CAG) DNA oligo TO-PRO-1 dye displacement, fluorescence. shares compounds with rCAG RNA binder. AID 652068. inhibition, % at 3 µM. 4,300 tested, 94% active;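 active means inhibition above its plate's cutoff, the mean test-well inhibition plus 3 SD, cut at about 4.8% in these data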;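 further: hits displace the dye from DNA and so lower well fluorescence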
ADAM10 confirm – human ADAM10 inhibition, confirmation. AID 743208. 2,100 tested, 1% active. shares compounds with ADAM10 inh. inhibition, % at 6.95 µM. ADAM10 QFRET peptide cleavage, EDANS fluorescence;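 active means inhibition above about 20% chosen separately for each screening run, limit read from the data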
ADAM17 counter – counter-screen for ADAM10 exosite inhibitors: inhibitors of human ADAM17 | 2,100 tested, 0.5% active | AID 743214 | ADAM17 QFRET peptide cleavage, EDANS fluorescence | inhibition, % at 6.95 µM | shares compounds with ADAM10 inh;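 active means mean triplicate inhibition above the solvent-only control wells' mean plus 3 SD, cut at about 12% in these data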
ADAM10 counter – counter-screen for ADAM17 exosite inhibitors: inhibitors of human ADAM10 | shares compounds with ADAM17 inh | recombinant ADAM10, EDANS/DABCYL FRET peptide cleavage, 3 h | inhibition, % at 6.95 µM | 2,900 tested, 47% active | AID 743256;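 active means mean inhibition over the triplicate runs exceeds the activity threshold set in the earlier primary screen, cut at about 20% in these data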
ADAM17 confirm – human ADAM17 inhibition, confirmation; inhibition, % at 6.95 µM; recombinant ADAM17, EDANS/DABCYL QFRET peptide cleavage; shares compounds with ADAM17 inh; 2,900 tested, 65% active; AID 743257;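 active means mean inhibition across replicates above the hit cutoff set in the primary screen, cut at about 8.5% in these data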
Each line names hits and unclear results; the compound was inactive in the other large screens (follow-up assays come after a bar, where shown). Rows were chosen to be rich in hits. Some 4.7% of all compounds tested hit in one or more screens of this group.

O=C(NCc1cccc(Cl)c1)c1ccc(S(=O)(=O)Nc2cccc(C(F)(F)F)c2)cc1	ADAM17 inh 15.3, rCAG RNA binder 42.3, ADAM10 inh 38.9 | rCAG binder conf 44.9 | DNA CAG counter 9.1 | ADAM10 confirm inactive | ADAM17 counter inactive | ADAM10 counter 34.4 | ADAM17 confirm 17.9
CCOC(=O)C1=C(C(=O)OCC)C2N(Cc3ccc(C(F)(F)F)cc3)c3ccccc3[C@@]23C[C@@H](C(=O)OC)N(S(=O)(=O)c2ccccc2C)C3=N1 (some centres undefined)	none (no result: MPTP inh, DSG3 Ab inh)
CCC(C)NS(=O)(=O)c1ccc(NC(=O)CNCc2cccs2)cc1 (centres undefined)	none
CCOC(=O)N1CCN(S(=O)(=O)c2ccc(C(=O)NNc3nc4c(C)cc(C)cc4s3)cc2)CC1	ADAM17 inh 9.7, rCAG RNA binder 68.9 (no result: DSG3 Ab inh) | rCAG binder conf 64.3 | DNA CAG counter 24.6 | ADAM10 counter 28.8 | ADAM17 confirm 22.8
N#CC(c1c(Cl)cccc1N1CCCCC1)N1CCCCC1 (centres undefined)	none (no result: MPTP inh, DSG3 Ab inh)
COc1ccc(-c2cc(C(=O)N/N=C/c3cc(OC)c(OC)cc3OC)c3ccccc3n2)cc1	none
COC(=O)c1sccc1NC(=O)CSc1ccccc1NS(=O)(=O)c1ccc(Br)cc1	ADAM17 inh 10.9, rCAG RNA binder 45.5, ADAM10 inh 21.0 | rCAG binder conf 50.4 | DNA CAG counter 14.9 | ADAM10 confirm inactive | ADAM17 counter inactive | ADAM10 counter inactive | ADAM17 confirm inactive
O=C(COC(=O)c1ccc(Sc2ncn[nH]2)c([N+](=O)[O-])c1)Nc1ccc(Cl)c(Cl)c1	ADAM17 inh 10.0, rCAG RNA binder 64.1, ADAM10 inh 20.2 (no result: MPTP inh, DSG3 Ab inh) | rCAG binder conf 46.4 | DNA CAG counter 13.9 | ADAM10 confirm inactive | ADAM17 counter inactive | ADAM10 counter 37.5 | ADAM17 confirm 19.7
O=C(Nc1ccc(NC(=O)c2ccc(Cl)c(S(=O)(=O)N3CCOCC3)c2)cc1)c1ccccc1	none
c1coc(-c2cnc3ccccc3n2)c1	none
Cc1ccccc1C(=O)N[C@@H](Cc1cccnc1)C(=O)N1CCC[C@H]1C(=O)NC1CCCC1	none (no result: MPTP inh, DSG3 Ab inh)
O=C(O)c1cc(O)c2c(c1)[C@H]([C@H]1c3cc(C(=O)O)cc(O)c3C(=O)c3c(O[C@@H]4O[C@H](CO)[C@@H](O)[C@H](O)[C@H]4O)cccc31)c1cccc(OC3O[C@H](CO)[C@@H](O)[C@H](O)[C@H]3O)c1C2=O (some centres undefined)	ADAM17 inh 15.8, rCAG RNA binder 100.5, DSG3 Ab inh -9.0 | rCAG binder conf 99.4 | DNA CAG counter 89.6 | ADAM10 counter inactive | ADAM17 confirm 9.7
CC(=O)Nc1cccc(NC(=O)Nc2ccc(C)c(Cl)c2)c1	none
CCC(C(=O)Nc1cc(C(=O)O)ccc1C)c1ccccc1 (centres undefined)	none
COc1ccc(CCN=Cc2c(C)[nH]n(-c3ccc([N+](=O)[O-])cc3)c2=O)cc1OC	none
Cc1ccc(-c2ccc(/C=N/NC(=S)Nc3ccccc3)o2)cc1[N+](=O)[O-]	ADAM17 inh 14.2, rCAG RNA binder 42.5 | rCAG binder conf inactive | DNA CAG counter 15.9 | ADAM10 counter 24.4 | ADAM17 confirm 16.9
C/C(=N\N=C(/N)SC1CC(=O)N(c2ccc(Cl)cc2)C1=O)c1cccs1 (centres undefined)	ADAM17 inh 10.8, rCAG RNA binder 42.7 | rCAG binder conf 63.4 | DNA CAG counter 24.5 | ADAM10 counter 35.2 | ADAM17 confirm 17.8
N#C/C(=C\c1ccccc1)C(=O)NNS(=O)(=O)c1cccc([N+](=O)[O-])c1	ADAM17 inh 34.8, rCAG RNA binder 36.5, ADAM10 inh 69.3 | rCAG binder conf inactive | DNA CAG counter inactive | ADAM10 confirm inactive | ADAM17 counter inactive | ADAM10 counter inactive | ADAM17 confirm inactive
Nc1ccn([C@@H]2O[C@H](C(=O)N[C@H](Cc3ccccc3)C(=O)N3CCN(CC(=O)N4CCCC4)CC3)[C@@H](O)[C@H]2O)c(=O)n1	none (no result: MPTP inh, DSG3 Ab inh)
C/C(=N\N=C(/N)SC1CC(=O)N(c2ccc(Br)cc2)C1=O)c1cccs1 (centres undefined)	ADAM17 inh 11.7, rCAG RNA binder 46.6, ADAM10 inh 23.5 | rCAG binder conf 76.6 | DNA CAG counter 34.7 | ADAM10 confirm inactive | ADAM17 counter inactive | ADAM10 counter inactive | ADAM17 confirm 20.5
CC1CC(NC(=O)c2cc3c(=O)n4ccccc4nc3n2C)CC(C)(C)C1 (centres undefined)	none (no result: DSG3 Ab inh)
CCCCCCCCN1C(=O)[C@@H](CC(=O)NCc2ccc(C)o2)C[C@@]2(C(=O)OC)C1=C[C@H](C1CCCC1)O[C@@H]2C	none (no result: MPTP inh, DSG3 Ab inh)
Cc1ccc([N+](=O)[O-])cc1-c1[nH]c(-c2ccc(O)c(O)c2)nc1-c1ccccc1	ADAM17 inh 8.8, rCAG RNA binder 35.5, ADAM10 inh 21.3 | rCAG binder conf 37.3 | DNA CAG counter 19.4 | ADAM10 confirm inactive | ADAM17 counter inactive | ADAM10 counter 27.6 | ADAM17 confirm 13.2
C=CCn1c(O)c(N=Nc2ccccc2[N+](=O)[O-])c2ccccc21	none
Cn1c(=O)c2sccc2n2c(CCCC(=O)NC3CCN(Cc4ccccc4)CC3)nnc12	none (no result: DSG3 Ab inh)
CC(C)C[C@H]1COc2cc(N3CCCC3)ccc2S(=O)(=O)N1	none (no result: MPTP inh, DSG3 Ab inh)
C/C(=N\N=C(/N)SC1CC(=O)N(c2ccccc2)C1=O)c1cccs1 (centres undefined)	ADAM17 inh 8.6, rCAG RNA binder 41.6, ADAM10 inh 22.4 | rCAG binder conf 35.1 | DNA CAG counter 8.3 | ADAM10 confirm inactive | ADAM17 counter inactive | ADAM10 counter inactive | ADAM17 confirm 12.4
COC(=O)C1=C(C)N(C)C(=NCc2cccc(C(F)(F)F)c2)NC1c1cccc(F)c1 (centres undefined)	none (no result: MPTP inh, DSG3 Ab inh)
